Tb PFK block: T. brucei PFK enzyme inhibition; 330,000 tested, 0.17% active; O15648; Potency, µM (top dose mostly 57.5 µM), inactives show at the highest dose activity, negative = inhibition, most hits filed as inhibitors; T. brucei PFK, ADP-Glo luminescence;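 note: 0% = uninhibited 1x PFK enzyme wells and -100% = no-enzyme wells; nearly all actives have a fitted effect of over 60% in size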
Target sequence (O15648 whole entry, looked up): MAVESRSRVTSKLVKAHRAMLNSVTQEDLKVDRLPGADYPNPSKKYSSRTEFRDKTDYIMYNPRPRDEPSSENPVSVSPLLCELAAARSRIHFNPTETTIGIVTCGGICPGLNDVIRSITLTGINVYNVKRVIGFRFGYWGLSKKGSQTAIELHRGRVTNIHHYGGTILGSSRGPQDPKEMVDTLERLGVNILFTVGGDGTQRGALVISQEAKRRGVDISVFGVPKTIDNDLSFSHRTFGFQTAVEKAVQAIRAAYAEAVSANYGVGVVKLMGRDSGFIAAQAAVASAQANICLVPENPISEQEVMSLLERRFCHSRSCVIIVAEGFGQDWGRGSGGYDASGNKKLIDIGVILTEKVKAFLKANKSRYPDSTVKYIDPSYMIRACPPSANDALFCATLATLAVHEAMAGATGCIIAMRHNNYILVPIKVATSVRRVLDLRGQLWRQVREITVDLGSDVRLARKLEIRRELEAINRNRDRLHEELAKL
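1.25 nM PFK with 0.5 mM F6P and 0.1 mM ATP in 0.1 M TEA pH 8.0, 5 mM MgCl2, incubated 45 min at room temperature; ADP measured by ADP-Glo luminescence; compounds titrated up to 57 uM.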
PGK inhibitor: T. brucei PGK inhibition; AID 602233; 380,000 tested, 0.043% active; Potency, µM (titrated, usually from 57.5 µM), for inactives: at the top dose activity change, negative = inhibition, most hits filed as inhibitors; P07378; PGK/GAPDH coupled, Kinase-Glo luminescence, 60 min; note: % is set by controls: 0 for no effect and ±100 for the full control effect; nearly all actives have a fitted effect of over 60% in size
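Recombinant glycosomal PGK reaction used 1,3-bisphosphoglycerate generated in-well by GAPDH (100nM final) in 100mM TEA pH 7.6, 5mM MgCl2, 0.01% Tween-20. After 60 minutes at room temperature, ATP was read by Kinase-Glo Plus luminescence end-point.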
Rango-impB inh: Rango-importin beta binding inhibition; Q14974; Rango CFP/YFP FRET sensor + importin beta, 45 min; Potency, µM (highest dose often 92.2 µM), without a hit: top-dose inhibition of complex formation; 340,000 tested, 0.031% active; AID 540263; calls by dose curve;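 note: 0% = DMSO wells and 100% = buffer wells lacking importin beta; nearly all actives have a fitted effect of over 15% in size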
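FRET biosensor Rango (snurportin 1 IBB between N-terminal EYFP and C-terminal Cerulean), 50 nM in PBS/1 mM DTT/0.02% Tween-20/0.1% BSA, preincubated 5 min RT with compound; 0.125 microM importin beta added, 45 min RT, CFP/YFP FRET ratio read.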
ELG1 DNA repair: inhibitors of ELG1-dependent DNA repair in HEK293T cells; HEK293T ELG1-luciferase reporter, luminescence, 16 h; DNA damage induced by 5-fluorouridine; AID 504467; Potency, µM (series often up to 46.1 µM), for the others: at the top dose activity change, negative = inhibition, usual class: inhibitors; 330,000 tested, 2.3% active; note: % is set by controls: 0 for no effect and ±100 for the full control effect; nearly all actives have a fitted effect of over 55% in size
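Reporter activity after DNA damage by 5-fluorouridine is monitored. Compound-treated cells incubate 16 hr at 37 °C, then ONE-Glo is added for 30 min before luminescence reading.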
Rango release inh: prevents RanGTP from dissociating the Rango-importin beta complex; 340,000 tested, 0.071% active; O95149+P62826; Potency, µM (highest dose often 46.1 µM), inactives show at the top dose activity change, negative = inhibition; Biochemical FRET Rango-importin beta, RanGTP-induced dissociation; calls by dose curve; note: % of control where 0% means no effect; nearly all actives have a fitted effect of over 45% in size
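Compounds preincubate 5 min with complex of recombinant Rango and importin beta in PBS with 1 mM DTT. Ran (0.6 uM) loaded with 2 mM GTP plus 0.2 uM RCC1 starts dissociation; FRET is recorded 45 min later.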
PKM2 activator: increases activity of human pyruvate kinase M2 | AID 1631 | 260,000 tested, 0.34% active | purified PKM2, Kinase-Glo ATP luminescence, activation; response scale: 0% is enzyme alone, no compound | Potency, µM (highest dose often 57.5 µM), for the others: at the top dose activation, actives largely listed as activators; note: % is set by controls: 0 for no effect and ±100 for the full control effect; nearly all actives have a fitted effect of over 55% in size
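hPK-M2, >95% pure; 0.1 mM ADP / 0.5 mM PEP final; imidazole pH7.2 buffer w/ 7 mM MgCl2, 50 mM KCl; 1 h RT; Kinase-Glo lum. Intermediate enzyme activity for dual inhibitor/activator qHTS.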
* hit, by the source's call; i = inactive; ? = inconclusive; nt = no result given. Sampled rows, rich in hits. Any-hit rate of the full collection: about 2.4%. Unless noted, calls come from the whole dose curve; as a rule, active = well fitted curve in the direction sought with a large enough effect; inconclusive = small, poorly fitted or top-dose-only effect, or another doubt; inactive = no such curve, though single readings can be large; an effect the other way counts as inactive or inconclusive. Potency is the fitted concentration of half-maximal effect.

SMILES	Tb PFK block	PGK inhibitor	Rango-impB inh	ELG1 DNA repair	Rango release inh	PKM2 activator
Cc1cc(O)c(C(C)C)cc1C1(c2cc(C(C)C)c(O)cc2C)OC(=O)c2ccccc21	-1%	-3%	-2%	16µM*	22%	1%
Cn1c(=O)c2c(ncn2Cc2cccc(Cl)c2)n(C)c1=O	-10%	-6%	-5%	-23%	-1%	3%
CN(c1ccccc1)S(=O)(=O)c1cccc(NC(=O)C2=NNC(=O)CC2)c1	0%	-1%	5%	16µM*	-15%	nt
COc1ccc(S(=O)(=O)N2CCCCCC2)cc1C(=O)N1CCN(c2ccccc2O)CC1	?	1%	-1%	13µM*	18%	nt
CCCN1C(=O)/C(=C/c2ccc(C)o2)SC1=Nc1ccc(OC)cc1	1%	0%	5%	?	-8%	1%
CCCc1nc(SCc2cccnc2)c2c(=O)n(C)c(=O)n(C)c2n1	0%	-8%	3%	16µM*	0%	?
CCOC(=S)SCc1cn2ccccc2n1	-8%	-12%	0%	20%	-8%	16%
COc1cc(/C=C/C(=O)OCC(=O)N2CCCc3ccccc32)ccc1O	1%	7%	?	?	15µM*	nt
CN(C)/C=C/C(=O)c1ccc2noc(-c3ccc(F)cc3)c2c1	0%	-10%	?	8.2µM*	3%	nt
Cc1ccc2nc(N/N=C/c3ccccc3C#N)nc(-c3ccccc3)c2c1	0%	-3%	?	21µM*	-15%	10%
O=C(Nc1nnc(-c2cccnc2)o1)c1cccc(Cl)c1	14%	i	1%	16µM*	-7%	9%
NS(=O)(=O)c1ccc(CNC(=O)Cc2ccccc2[N+](=O)[O-])cc1	1%	-7%	-5%	-6%	1%	-9%
CCOc1ccc(-c2csc(Cn3c(CN4CCN(C)CC4)nc4ccccc4c3=O)n2)cc1	1%	-10%	-4%	21µM*	0%	-20%
CC(=O)Nc1ccc(N2CCCC(C)C2)c([N+](=O)[O-])c1 (stereo not given)	-3%	-3%	-2%	-1%	-5%	0%
Cc1cc(C(=O)COC(=O)Cc2n[nH]c(=O)c3ccccc23)c(C)n1-c1ccc2c(c1)OCO2	5%	-1%	-2%	13µM*	-8%	10%
CC(=O)Oc1ccc(N(C(C)=O)S(=O)(=O)c2ccc(Cl)cc2)c2ccccc12	-4%	-10%	-4%	18µM*	-1%	-4%
Cc1nc(NCCc2cnc[nH]2)c2oc3ccccc3c2n1	1%	-3%	4%	5%	13%	1%
Cc1ccc(NC(=O)CCC(=O)N/N=C/c2ccc(O)cc2O)cc1	2%	-1%	4%	18µM*	0%	nt
COc1ccccc1NC(=O)COc1ccc(-c2nn(C)c(=O)c3ccccc23)cc1	3%	-4%	-4%	16µM*	-9%	nt
Cc1ccc(OCCn2c(Br)nc3c2c(=O)n(C)c(=O)n3C)cc1	0%	i	-1%	5.2µM*	3%	-1%
Cn1c(=O)c2c(nc(NCCO)n2CCCc2ccccc2)n(C)c1=O	2%	6%	0%	21µM*	-2%	0%
O=S(=O)(Nc1cc(Cl)ccc1-n1cncn1)c1cc(Br)ccc1Br	-7%	-11%	-3%	23µM*	-19%	nt
CC(C)Cn1c(N)c(C(=O)COC(=O)c2cccc(Cl)c2)c(=O)n(C)c1=O	2%	7%	-3%	21µM*	-4%	0%
COc1cccc(C(C(=O)NC2CCCC2)N(C(=O)c2ccco2)c2ccccc2)c1OC (stereo not given)	0%	-4%	7%	-9%	-12%	0%
CCC(=O)OCOc1ccc(/C=C2/CCC(CN(C)C)C2=O)cc1 (stereo not given)	nt	-10%	7%	nt	-1%	nt
SMILES	Tb PFK block	PGK inhibitor	Rango-impB inh	ELG1 DNA repair	Rango release inh	PKM2 activator
COCCCn1c(SCc2nnc(-c3ccc(OC)c(OC)c3)o2)nc2ccccc2c1=O	0%	nt	5%	12µM*	23%	9%
O=C(O)CCN1C(=O)C2C3C=CC(C2C1=O)C1C(=O)N(CCC(=O)O)C(=O)C31 (stereo not given)	0%	-3%	4%	13%	-14%	nt
COc1ccc(OC)c(CC(NC(C)=O)C(=O)NC2CCN(c3c(Cc4ccccc4)c(C)nc4ncnn34)CC2)c1 (stereo not given)	-3%	2%	-2%	23µM*	-8%	0%
COc1ccccc1N1CCN(C(=O)c2oc3ccccc3c2C)CC1	-2%	0%	-4%	3%	4%	0%
COc1cc(OC)cc(C(=O)NNC(=O)c2ccc(S(=O)(=O)N(C)c3ccccc3OC)cc2)c1	3%	-7%	-1%	15µM*	5%	14%
O=C(CN1C(=O)COc2ccc(S(=O)(=O)N3CCOCC3)cc21)N1CCN(c2ccc(Cl)cc2)CC1	nt	-2%	nt	nt	nt	nt
COc1cc2c(cc1OC)C(C)N(C(=O)/C=C/c1cc(OC)c(OC)c(OC)c1)CC2 (stereo not given)	-1%	0%	-5%	18µM*	-1%	nt
N#CCCN(CCC#N)S(=O)(=O)c1ccc(C(=O)Nc2nnc(C3=COCCO3)o2)cc1	1%	-7%	0%	3%	30%	-6%
O=C(NCc1ccco1)C(c1ccccc1)N(Cc1ccccc1)C(=O)Cn1nnc2ccccc21 (stereo not given)	0%	i	?	18µM*	9%	2%
CN(CC(=O)Nc1ccccc1Br)C(=O)CCCSc1nc2ccccc2[nH]1	3%	-2%	-2%	2%	?	nt
O=C(Nc1ccc(Oc2nnc(-c3ccccc3)c3ccccc23)cc1)c1ccccc1	-2%	-3%	3%	23µM*	5%	1%
COc1ccc(CNn2c(-c3cccc(C)c3)nc3ccccc3c2=O)cc1OC	2%	nt	?	15µM*	-11%	7%
CCOc1ccc(OCC)c(NC(=O)CSc2nc3c(c(=O)n(C)c(=O)n3C)n2C(C)C)c1	-14%	2%	2%	12µM*	-1%	8%
CC(C)Cc1nc2oc3c(NCC4CCCO4)ncnc3c2c2c1CCC2 (stereo not given)	-1%	4%	-1%	12µM*	8%	2%
COc1cccc(C(=O)N(C)CC2CCN(CCc3cccc(C(F)(F)F)c3)CC2)c1	0%	i	0%	-18%	8%	-1%
O=C(C[n+]1ccccc1)N/N=C/c1cc(Br)ccc1F	-8%	i	0%	?	-3%	nt
CCOC(=O)N1CCN(Cc2ccccc2Cl)CC1	nt	-12%	5%	nt	0%	-1%

Bioassay records (PubChem)
